Reference: PubChem BioAssay (NCI)
Compounds without any hit were thinned out: in the full panel of roughly 79,000, 15% have a hit. Values without a mark were called inactive. The source made the active and inactive calls. Rule as the data show it: active = growth inhibition above about 70%; inactive = the rest.

Legend:
[1] = NCI Yeast Anticancer Drug Screen. Data for the rad50 strain (AID 155);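 also: 0% = growth of vehicle-only cultures of the same strain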; conditions: S. cerevisiae rad50 strain growth inhibition; at 50.0 µM; hits give high values
How it was run: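 Growth of the mutant yeast was measured after compound exposure and referenced to vehicle-treated cultures.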

[2] = NCI Yeast Anticancer Drug Screen. Data for the mec2-1 strain (AID 157); conditions: S. cerevisiae mec2-1 strain, at 50.0 µM, hits give high values
How it was run: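 Readout is yeast growth inhibition, normalised to vehicle-treated controls, in the mec2-1 strain exposed to compound.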

[3] = NCI Yeast Anticancer Drug Screen. Data for the sgs1 mgt1 strain (AID 161);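 also: 0% = growth of cultures given vehicle only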; conditions: S. cerevisiae sgs1 mgt1 strain, at 50.0 µM, hits give high values
How it was run: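 Growth of a repair-deficient yeast mutant was monitored after compound treatment and expressed as inhibition relative to vehicle-treated cultures.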

[4] = NCI Yeast Anticancer Drug Screen. Data for the bub3 strain (AID 167); conditions: S. cerevisiae bub3 mutant strain, at 50.0 µM, hits give high values
How it was run: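 Whole-cell yeast assay. The mutant strain was incubated with compounds, and growth inhibition was determined by comparison with vehicle-treated cells.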

[5] = NCI Yeast Anticancer Drug Screen. Data for the mlh1 rad18 strain (AID 175); conditions: S. cerevisiae mlh1 rad18 strain growth inhibition; at 50.0 µM; hits give high values
How it was run: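 Test agents were incubated with a yeast strain of defined genotype (DNA damage repair defect). Inhibition of growth was derived by comparison with vehicle-exposed cultures.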

[6] = NCI Yeast Anticancer Drug Screen. Data for the cln2 rad14 strain (AID 165);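 also: 0% = growth equal to vehicle treated cultures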; conditions: S. cerevisiae cln2 rad14 strain, at 50.0 µM, hits give high values
How it was run: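 Relative to vehicle controls, growth inhibition of compound-treated cln2 rad14 yeast was recorded.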

SMILES | growth inhibition [1] | growth inhibition [2] | growth inhibition [3] | growth inhibition [4] | growth inhibition [5] | growth inhibition [6]
Cn1nc2c(c1-c1cccnc1)CCCc1ccccc1-2 | 10.1% | 24.6% | 13.7% | 69.3% | 28.9% | 
COc1cc(C2[C@H]3C(=O)N(c4ccc(Cc5ccc(N6C(=O)[C@@H]7ON(c8ccccc8)C(c8cc(OC)c(OC)c(OC)c8)[C@@H]7C6=O)cc5)cc4)C(=O)[C@H]3ON2c2ccccc2)cc(OC)c1OC (stereo not given in full) | -2.25% | 5.2% | 3.75% | 25.9% | -6.3% | 
COc1ccc(C(=O)c2ccc(OC)c3ccccc23)c2ccccc12 | -7.3% | -5.8% | -1.2% | 3.35% | 4.25% | 
CC1CCC2c3c([nH]c4ccccc34)C3C(=O)N(C4CCCCC4)C(=O)C3C2C1 (stereo not given) | 5.65% | 0.25% | 1.8% | 4.1% | 2.25% | 
COc1cccc(NC(N)=O)c1 | -15.5% | -14.2% | -9.3% | -10.1% | -19.4% | 
CC(C)CCOC(=S)S | 35.2% | 17.9% | -22.6% | 34.2% | -38.4% | 
C/C(CC(=O)Nc1ccccc1C)=N/NS(=O)(=O)c1ccc(C)cc1 | -2.2% | -5.2% | 10.2% | -18.4% | -6.9% | 
CN(C)CCNC(=O)c1cccc2[nH]c(-c3ccncc3)nc12 | 5.9% | -16.2% | -37.4% | -48% | -89.1% | 
CCn1cc(C(=O)CCP(=O)(OC)OC)c2ccccc21 | 7.5% | -22.2% | 3.6% | 5.15% | -0.25% | 
Cc1ccc(C2CC(c3ccc([N+](=O)[O-])cc3)=Nc3ccccc3S2)cc1 (stereo not given) | 6.4% | -1.75% | 15.1% | 20.5% | 8.6% | 
C=CCON(C)c1ccc([N+](=O)[O-])cc1[N+](=O)[O-] | 15.3% | -0.9% | 16.1% | -1.05% | 13.8% | 
CC[N+](C)(CC)CCOC(=O)c1ccccc1Oc1ccc(C)cc1 | 23.1% | -2.45% | 7.8% | -2.1% | 0.9% | 
CCC(CC)C(=O)NC(=O)NC(N)=O | 2.7% | 1.4% | 3.35% | 6.55% | -3.55% | 
CO[C@H]1C[C@H]2CC[C@@]1(C)C2(C)C | 8.85% | 12.6% | 3.7% | 0.4% | -5.55% | 
NC(=S)Nc1c(Cl)cc(Cl)cc1Cl | 44% | -8.9% | 33.4% | 17.3% | 12.3% | 
COc1ccccc1C(=O)c1ccccc1 | -27.4% | -7.3% | -3.4% | -20.1% | -11.2% | 
O=C(O)COc1ccc2ccccc2c1 (tested in a mixture with another compound) | -36% | -19.9% | -26.3% | -0.1% | -5.65% | 
Nc1nc(-c2ccc3c(ccc4ccccc43)c2)cs1 | 7.6% | 15.5% | 18.2% | 47.7% | 28.2% | 
O=C1c2ccccc2C(=O)N1N1C(=O)C2C3CCC(O3)C2C1=O (stereo not given) | 12.8% | 0.4% | 12.9% | 17.5% | 9.3% | 
Cc1nc2c(ccc3cc4ccccc4cc32)cc1N(CCO)CCO | 28.1% | -0.75% | -0.15% | 16.6% | 18.1% | 
O=c1nc2oc(-c3ccccc3)cn2c(=O)n1-c1ncc(-c2ccccc2)o1 | 1.35% | -6.9% | 1.4% | 8.1% | 6.05% | 
CNc1ccccc1C(N)=S | 5.9% | 2.5% | -2.95% | -5.55% | 11.8% | 
Fc1nc2nc(C(F)(F)F)[nH]c2nc1F | 15.8% | -0.85% | -23.9% | 0.85% | 7.6% | 

SMILES | growth inhibition [1] | growth inhibition [2] | growth inhibition [3] | growth inhibition [4] | growth inhibition [5] | growth inhibition [6]
Nc1nc(-c2ccccc2)nc2[nH]ncc12 | -5.45% | -3.5% | -11.2% | 1.6% | 5.75% | 
NC(=O)CCBr | -15.3% | 20.2% | -5.45% | 1.3% | -29.1% | 
C=CCSc1nc2ccc(NCn3c(=S)sc4ccccc43)cc2s1 | 71.7% (active) | 65.2% | 85.7% (active) | 41.9% | 56.7% | 
CCc1ccc(NC(=S)NC(=O)C(C)Oc2ccccc2)cc1 (stereo not given) | 39.5% | 21.6% | 54.7% | 78.8% (active) | 8.9% | 
O=C1c2ccccc2C2CC1c1ccccc12 (stereo not given) | 6.35% | -1.6% | -1.7% | -16.4% | -5.4% | 
CC(=O)N1C(=O)NC(=O)C1(C)C | -7% | -29.9% | 6.65% | 1.5% | -7.15% | 
CC1=C(c2cc(C(=O)Nc3cccc(Cl)c3)nc(NC#N)n2)Sc2ccccc2N1 | 25.6% | 0.9% | -0.7% | 4.75% | 33.5% | 
CN(C)OC(=O)Nc1cccc([N+](=O)[O-])c1 | 19.1% | 13.3% | 14.1% | 4.8% | -2.6% | 
COc1ccc(N2C(=O)C3c4[nH]c5ccc(C)cc5c4C4CCC(C)CC4C3C2=O)cc1 (stereo not given) | -24.2% | -0.6% | 1.65% | -13.3% | -4.55% | 
OC1c2ccccc2CC1Br (stereo not given) | -4.8% | -3.8% | -9.25% | 7.65% | -8.15% | 
c1cc(-c2cc(-c3cc(-c4ccncc4)n[nH]3)[nH]n2)ccn1 | 9.45% |  | 8.45% | -13.8% | 4.6% | 3.3%
CC(C)(O)c1ccccc1[S+]1OC(C)(C)c2ccccc21 (stereo not given) | 27.9% |  | 30.3% | 98.3% (active) | 35.8% | 56.8%
O=C(NC1C(=O)NNC1c1cccc([N+](=O)[O-])c1)c1ccccc1 (stereo not given) | -37.5% |  | 2.85% | 11.9% | 0.55% | -10.6%
Cc1onc(-c2c(F)cccc2Cl)c1C(=O)Nc1cc2cc([N+](=O)[O-])ccc2oc1=O | 12.3% |  | 2.3% | 2.8% | 12.5% | 8.15%
COc1cc2c(cc1OC)-c1ccc3cc4c(cc3c1N(C)C2)OCO4 | -3.8% |  | 9.8% | -12.7% | -2.65% | -4.65%
O=c1/c(=C/c2ccccc2O)sc2nc3ccccc3n12 | 9.65% |  | 18.9% | 10.4% | 20.9% | 15%
CCCC(C)C1(CC)NC(C)(C)CC(C)O1 (stereo not given) | 2.75% |  | -5.75% | 4.9% | 1.2% | -29.4%
COc1cc(C(C)C)c(Oc2c(C)c(OC)cc(C(C)C)c2O)cc1C (tested in a mixture with another compound) | -7.5% |  | -9.6% | 7.9% | 7.4% | -11.1%
CNC1C(CO)OC(n2cnc3c(N)ncnc32)C1O (stereo not given) | 1.85% |  | 3.75% | 2.75% | -13.2% | -60.8%
CCOC(=O)C1CC(C)CC1=O (stereo not given) | 5.7% |  | -4.6% | 1.35% | 0.2% | -4.4%
CC(C)(C)OC(=O)N1CCCC1=O | 9.65% |  | 24.8% | 8.05% | 28.5% | 22.3%
C=CCC(=O)OCc1cc2c(cc1Br)OCO2 | -26.8% |  | -8.35% | 54.5% | 5.85% | -10.6%
COc1c(O)c2ccccc2c2cc(O)ccc12 | 6.8% |  | 23.6% | 56.4% | 10.2% | -14.2%
